Consider one molecule from the supplement of paper PMC8728848.

Common to all, as to assay: glycan array binding signal (z-score within array); higher = stronger binding
Common to all, as to conditions: glycan notation: IUPAC condensed, linker removed

The target in one test is Fuc(a1-2)Gal(b1-3)GlcNAc. In a few lines: (§1)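 The binding signal is a Z-score computed within each array. Data were drawn from 3228 arrays in the Consortium for Functional Glycomics database, restricted to those with a known protein sequence. Scores were averaged over arrays of the same protein sequence at different concentrations or buffers, and over linkers, and negative values can be taken as non-binding.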

In test [1] the target is Fuc(a1-2)Gal(b1-4)[Fuc(a1-3)]GlcNAc(b1-3)Gal(b1-4)[Fuc(a1-3)]GlcNAc. The method in brief: as §1
Test [2] addresses Fuc(a1-3)[Gal(b1-4)]GlcNAc(b1-3)Gal(b1-3)[Fuc(a1-4)]GlcNAc. The method in brief:
as §1

For test [3], the target named is Fuc(a1-3)[Gal3S(b1-4)]Glc6S. The method in brief:
as §1

Another test concerns the target Gal(b1-3)GalNAc. The method in brief: as §1
For test [4], the target named is Gal(b1-4)GlcNAc(b1-2)Man(a1-3)[Gal(b1-4)GlcNAc(b1-2)Man(a1-6)]Man(b1-4)GlcNAc(b1-4)GlcNAc. In a few lines: as §1
Test [5] concerns the target Gal(b1-4)GlcNAc(b1-3)Gal(b1-4)[Fuc(a1-3)]GlcNAc(b1-3)Gal(b1-4)[Fuc(a1-3)]GlcNAc. The method in brief: as §1
Test [6] concerns the target Gal(b1-4)GlcNAc(b1-3)[GlcNAc(b1-6)]Gal(b1-4)GlcNAc. The method in brief:
as §1

For test [7], the target named is Gal(b1-4)GlcNAc(b1-6)[Gal(b1-3)]GalNAc. In a few lines: as §1
Test [8] concerns the target Gal3S(b1-4)[Fuc(a1-3)]Glc. The method in brief: as §1
The target in the next test is Gal4S6S(b1-4)GlcNAc. In a few lines: as §1
For another test, the target named is Glc(a1-6)Glc(a1-6)Glc. The method in brief: as §1
Another test addresses GlcA(b1-6)Gal. The method in brief: as §1
Test [9] has as its target Man(a1-2)Man(a1-3)[Man(a1-2)Man(a1-6)]Man(a1-6)[Man(a1-2)Man(a1-2)Man(a1-3)]Man. The method in brief: as §1
Test [10] has as its target Man(a1-2)Man(a1-6)[Man(a1-3)]Man(a1-6)[Man(a1-2)Man(a1-2)Man(a1-3)]Man(b1-4)GlcNAc(b1-4)GlcNAc. In a few lines:
as §1

The target in another test is Man(a1-3)[Man(a1-6)]Man. In a few lines: as §1
Test [11] deals with Neu5Ac(a2-3)Gal(b1-3)GalNAc(b1-4)[Neu5Ac(a2-3)]Gal(b1-4)Glc. In a few lines:
as §1

The target of test [12] is Neu5Ac(a2-3)Gal(b1-4)GlcNAc(b1-3)Gal(b1-3)GlcNAc. The method in brief: as §1
Test [13] has as its target Neu5Ac(a2-3)Gal(b1-4)[Fuc(a1-3)]GlcNAc(b1-3)Gal. The method in brief: as §1
For test [14], the target named is Neu5Ac(a2-3)[GalNAc(b1-4)]Gal(b1-4)Glc. In a few lines: as §1
The target of test [15] is Neu5Ac(a2-6)Gal(b1-4)GlcNAc(b1-2)Man(a1-3)[GlcNAc(b1-2)Man(a1-6)]Man(b1-4)GlcNAc(b1-4)GlcNAc. The method in brief: as §1
The target of test [16] is Neu5Ac(a2-6)GalNAc(b1-4)GlcNAc. The method in brief: as §1

The entries come from a sample that favours the strongest signals as a whole.

B1: RfpB (Mycobacterium tuberculosum), O05594 (protein)
chain: MAAGLVTASMSLSTAVAHAGPSPNWDAVAQCESGGNWAANTGNGKYGGLQFKPATWAAFGGVGNPAAASREQQIAVANRVLAEQGLDAWPTCGAASGLPIALWSKPAQGIKHAGPSPNWDAVAQCESGGNWAANTGNGKYGGLQFKPATWAAFGGVGNPAAASREQQIAVANRVLAEQGLDAWPTCGA
As for B1, the “glycan array binding signal (z-score)” value in the test with Fuc(a1-2)Gal(b1-3)GlcNAc was 0.352; in test [1], -0.487; in test [2], -0.065; in test [3] it was 2.53; with Gal(b1-3)GalNAc, -0.202; in [4], -0.1. Besides, the “glycan array binding signal (z-score)” value was 9.72 in test [5]; 2.74 in [6]; -0.262 in test [7]; -0.568 in test [8]; 0.03 with Gal4S6S(b1-4)GlcNAc; -0.239 with Glc(a1-6)Glc(a1-6)Glc. The “glycan array binding signal (z-score)” value in the test with GlcA(b1-6)Gal was -0.284; in test [9], -0.097; in test [10] it was -0.426; with Man(a1-3)[Man(a1-6)]Man it was 9.95; in test [11], 4.02; in test [12], -0.23. The “glycan array binding signal (z-score)” value in test [13] is -0.07; in [14], -0.524; in test [15] it was -0.499; in [16], -0.639.
